Assay outcomes (PubChem)
Shown are actives, neighbours in structure and some others; about 3.3% of the full set was active somewhere.
AmpC inh no detg: inhibitors of E. coli AmpC beta-lactamase without detergent; P00811; AmpC nitrocefin hydrolysis, absorbance 480 nm, 0.0001% Triton; Potency, µM (highest dose often 57.1 µM), for the others: at the top dose activity change, negative = inhibition, hits mostly inhibitors; hit rate 0.52% among 330,000; AID 485341;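 further: plate controls were no compound for no effect and no enzyme for full effect; nearly all actives have a fitted effect of over 20% in size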
Target sequence (P00811 whole entry, looked up): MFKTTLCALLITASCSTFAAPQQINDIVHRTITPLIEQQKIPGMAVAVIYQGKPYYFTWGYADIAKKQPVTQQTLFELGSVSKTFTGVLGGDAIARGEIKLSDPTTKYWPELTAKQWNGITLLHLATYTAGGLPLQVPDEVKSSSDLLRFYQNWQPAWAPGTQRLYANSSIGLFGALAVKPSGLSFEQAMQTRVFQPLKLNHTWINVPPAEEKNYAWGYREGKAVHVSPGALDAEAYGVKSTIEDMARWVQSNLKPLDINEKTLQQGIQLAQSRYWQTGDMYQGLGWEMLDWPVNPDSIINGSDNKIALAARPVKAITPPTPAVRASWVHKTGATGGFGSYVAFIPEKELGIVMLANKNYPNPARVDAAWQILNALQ
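20 mM phosphate pH 7.0 + 0.01% (detergent screen) or 0.0001% Triton X-100; 5.3 nM AmpC reagent; cpd preinc 15 min RT; nitrocefin (800 uM stock) to start; A480 q20 s × 4 min; Activity was normalised to no-enzyme and no-compound control wells.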
AmpC inh detg: blocks E. coli AmpC beta-lactamase in detergent assay | P00811 | AmpC hydrolysis of nitrocefin, absorbance 480 nm, 0.01% Triton | Potency, µM (titrated, usually from 114 µM), for the others: at the top dose activity change, negative = inhibition, most hits filed as inhibitors | hit rate 0.041% among 370,000 | AID 485294;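 further: 0% = no-compound wells and -100% = no-enzyme wells; nearly all actives have a fitted effect of over 25% in size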
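20 mM phosphate pH 7.0 + 0.01% (detergent screen) or 0.0001% Triton X-100; 5.3 nM AmpC reagent; cpd preinc 15 min RT; nitrocefin (800 uM stock) to start; A480 q20 s × 4 min; Activity was normalised to no-enzyme and no-compound control wells.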
RE007 growth inh: less growth of the S. pombe RE007 Vpr strain | S. pombe RE007 Vpr strain, BacTiter-Glo ATP luminescence, 24 h | Potency, µM (doses to about 92.2 µM), for the others: top-dose activity change, negative = less growth, usual class: inhibitors | hit rate 0.21% among 360,000 | AID 651644; active means well fitted falling curve with a large enough effect; inconclusive means small, poorly fitted or top-dose-only effect; inactive means no such curve, though single readings can be large or run the other way; further: on the % scale 0 is the no-effect control and ±100 the full control effect; nearly all actives have a fitted effect of over 50% in size
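Fission yeast RE007 carrying one integrated HIV-1 vpr copy, seeded at OD 0.01 in PMG+AL medium with 23 nL pinned compound. Grown 24 h at 30 degrees; viability read by BacTiter-Glo luminescence after 5 min.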
SARS PLpro yeast: inhibitors of SARS-CoV papain-like protease in yeast; S. cerevisiae expressing SARS-CoV PLpro, growth rescue; Potency, µM (highest dose often 32.9 µM), inactives show at the top dose activity, positive = growth rescue, most hits filed as activators; hit rate 0.19% among 330,000; AID 485353; calls by dose curve; further: 0% is about no effect; nearly all actives have a fitted effect of over 55% in size
TbPYK inhibitor: blocks Trypanosoma brucei pyruvate kinase. TbPYK enzyme, Kinase-Glo Plus ATP luminescence, 45 min. Potency, µM (titrated, usually from 76.8 µM), for inactives: at the highest dose activity, negative = inhibition, actives largely listed as inhibitors. hit rate 0.12% among 410,000. AID 624173; further: on the % scale 0 is the no-effect control and ±100 the full control effect; nearly all actives have a fitted effect of over 50% in size
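Enzyme and substrate buffer are dispensed first and compound is pin-transferred. ADP at 130 uM final then starts the reaction, which runs 45 min at room temperature. Detection reagent is added for 10 min before luminescence is imaged.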
Sm TGR block: S. mansoni TGR enzyme inhibition; AID 485364; purified TGR, DTNB reduction, TNB absorbance 405 nm; Q962Y6; hit rate 3% among 360,000; Potency, µM (doses to about 114 µM), inactives show at the top dose activity change, negative = inhibition, hits mostly inhibitors; further: on the % scale 0 is the no-effect control and ±100 the full control effect; nearly all actives have a fitted effect of over 60% in size
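First, TGR (20 nM dispensed) and NADPH were mixed with compound. Second, a 15 min room-temperature incubation followed. Third, further NADPH and then DTNB were added to start the reaction. Finally, TNB absorbance was monitored kinetically.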
* hit, by the source's call; [ ] = dose if it differs, or a comment. Unless noted, the call rests on the fitted dose curve; in most records, active means well fitted curve in the direction sought with a large enough effect; inconclusive means small, poorly fitted or top-dose-only effect, or another doubt; inactive means no such curve, though single readings can be large; an effect the other way counts as inactive or inconclusive. Potency means the concentration at half of the fitted maximal effect.

Screening O=C(C1=C[C@H](C2CCCCC2)C[C@H](OCCCCO)O1)N1CCN(Cc2ccccc2)CC1 returned AmpC inh no detg 199%, AmpC inh detg 4%, RE007 growth inh 2%, SARS PLpro yeast 0%, TbPYK inhibitor 7% and Sm TGR block 35µM*.
CN1/C(=C/C2CC(=O)NC2=O)C(C)(C)c2ccccc21 (stereo not given) was read as AmpC inh no detg -7%, AmpC inh detg 2%, RE007 growth inh 3%, SARS PLpro yeast 2%, TbPYK inhibitor 8% and Sm TGR block 45µM*.
For CCc1cc2c(cc3c(=O)n(CC(=O)NC4CCCCC4)nc(CC)n32)s1 the results were AmpC inh detg -5%, TbPYK inhibitor -2% and Sm TGR block -1%.
Cc1ccccc1NC(=O)C1CCN(S(=O)(=O)c2ccccc2)CC1 was read as AmpC inh detg 10%, TbPYK inhibitor 1% and Sm TGR block 0%.
`Oc1ccccc1/C=N/c1c(-c2ccco2)nc2ccccn12` gave AmpC inh no detg 154%, AmpC inh detg -12%, RE007 growth inh -19%, SARS PLpro yeast -2%, TbPYK inhibitor -9% and Sm TGR block 50µM*.
Screening Cc1cccc(OCCn2c(SCC(N)=O)nc3ccccc32)c1 returned AmpC inh detg 7%, TbPYK inhibitor -15% and Sm TGR block -1%.
O=C(CN1C(=O)c2ccccc2C1=O)Nc1sc2c(c1C(=O)NCc1ccco1)CCCC2 was read as AmpC inh no detg -32%, AmpC inh detg inconclusive, RE007 growth inh 19%, SARS PLpro yeast -12%, TbPYK inhibitor -2% and Sm TGR block -20%.
Screening CN1c2ccccc2C(C)(C)C12CC(CCl)=NO2 (stereo not given) returned AmpC inh no detg -10%, AmpC inh detg -9%, RE007 growth inh 12%, SARS PLpro yeast -6%, TbPYK inhibitor 3% and Sm TGR block 40µM*.
`COc1ccc(Cl)cc1N(C)C(=O)Cc1noc2ccc(C)cc12` gave AmpC inh detg 12%, TbPYK inhibitor 1% and Sm TGR block 4%.
For Cc1ccc(Cn2c(/C=C/c3ccco3)nc3ccccc32)cc1 the results were AmpC inh no detg -32%, AmpC inh detg -14%, RE007 growth inh 14%, SARS PLpro yeast -38%, TbPYK inhibitor -25% and Sm TGR block 11µM*.
Cc1cccc(OCc2nc(C#N)c(NCCN(C)C)o2)c1 was read as AmpC inh no detg 2.2µM*, AmpC inh detg 2%, RE007 growth inh -6%, SARS PLpro yeast 9%, TbPYK inhibitor -9% and Sm TGR block -35%.
For CCC(=O)Nc1c2c(nn1-c1ccccc1)CSC2 the results were AmpC inh no detg -7%, AmpC inh detg inconclusive, RE007 growth inh 6%, SARS PLpro yeast -3%, TbPYK inhibitor 4% and Sm TGR block 50µM*.
For CCOC(=O)c1c(C)oc2ncnc(Nc3cc(C)cc(C)c3)c12 the results were AmpC inh detg 19%, TbPYK inhibitor 1% and Sm TGR block 2%.
Screening Cc1ccc(-n2c(-c3ccc(Cl)cc3)n[nH]c2=S)c(C)c1 returned AmpC inh no detg -38%, AmpC inh detg inconclusive, RE007 growth inh 16%, SARS PLpro yeast 12%, TbPYK inhibitor 5µM* and Sm TGR block 8%.
For Cc1ccc(-c2cc(C(=O)N3CCN(c4ncccn4)CC3)c3cc(Br)ccc3n2)o1 the results were AmpC inh no detg 68%, AmpC inh detg -14%, RE007 growth inh -20%, SARS PLpro yeast 0%, TbPYK inhibitor inconclusive and Sm TGR block 7.1µM*.
Screening Cc1ccc(NC(=O)C2CCCN(S(=O)(=O)c3ccc4c(c3)oc(=O)n4C)C2)cc1Cl (stereo not given) returned AmpC inh detg -3%, TbPYK inhibitor -1% and Sm TGR block 2%.
COc1ccc(NC(=O)c2c(-c3ccc(C)cc3)nnc3ccccc23)c(OC)c1 was read as AmpC inh detg 1%, TbPYK inhibitor 3%[15.4 µM] and Sm TGR block 0%.
Screening CC[n+]1c(/C=C/C=C/c2ccc(N(C)C)cc2)sc2ccccc21 returned AmpC inh no detg -4%, AmpC inh detg 8%, RE007 growth inh 6.3µM*, SARS PLpro yeast -7%, TbPYK inhibitor inconclusive and Sm TGR block inconclusive.
Screening CCNS(=O)(=O)c1ccc(NC(=O)Nc2cc(C)ccc2OC)cc1 returned AmpC inh no detg 11µM*, AmpC inh detg 2%, RE007 growth inh -2%, SARS PLpro yeast 0%, TbPYK inhibitor 4% and Sm TGR block 1%.
Screening O=C(Cn1cc(C(=O)c2ccco2)c2ccccc21)Nc1ccccc1F returned AmpC inh no detg 28µM*, AmpC inh detg -2%, RE007 growth inh 7%, SARS PLpro yeast -1%, TbPYK inhibitor 2% and Sm TGR block 0%.
For CC(Oc1ccc(F)cc1)C(=O)N1CCC(c2nc3ccccc3s2)CC1 (stereo not given) the results were AmpC inh detg 4%, TbPYK inhibitor -1% and Sm TGR block -2%.
Screening CCN(CC)c1ccc(S(=O)(=O)Nc2cc(Cl)ccc2Cl)cc1NC(=S)NC(=O)C1CCCC1 returned AmpC inh no detg 25µM*, AmpC inh detg inconclusive, RE007 growth inh 2%, SARS PLpro yeast -7%, TbPYK inhibitor -19% and Sm TGR block -1%.
`CCCN(Cc1ccc(N(CC)CC)cc1)CC1CC1` gave AmpC inh no detg -13%, AmpC inh detg 2%, RE007 growth inh -16%, SARS PLpro yeast -1%, TbPYK inhibitor -2% and Sm TGR block 1%.
Screening CC(C)NS(=O)(=O)c1ccc(CCC(=O)NCc2ccncc2)cc1 returned AmpC inh no detg -6%, AmpC inh detg -3%, RE007 growth inh 13%, SARS PLpro yeast -1%, TbPYK inhibitor 5% and Sm TGR block 5%.
Screening Cc1ccc2cc3cc(C(=O)NCCCN4CCCC4)oc3nc2c1 returned AmpC inh no detg 31%, AmpC inh detg -6%, RE007 growth inh -3%, SARS PLpro yeast -7%, TbPYK inhibitor -2% and Sm TGR block -21%.
